Reference: PubChem BioAssay (NCATS)
Results filed as inconclusive are left out. Where a call stands in place of a potency, no number is given. Calls of active or inactive are those of the source. The call rests on the fitted dose curve; in most records, active means well fitted inhibition curve with a large enough effect; inconclusive means small, poorly fitted or top-dose-only effect; inactive means no such curve, though single readings can be large or run the other way.

How the values were obtained:
[1] = qHTS assay for measurement of the activity of small molecule inhibitors on Zika virus induced Caspase-3 activity in human iPSC derived neural progenitor cells (hNPCs) (AID 1224857); further: nearly all actives have a fitted effect of over 65% in size
Summary of the method: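 After overnight (16–20 h) culture at 350 cells/well, hNPCs get compound, then ZIKV 2 FFU/cell one hour later. Six hours on, Caspase-Glo 3/7 is added and luminescence measured.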

[2] = qHTS assay for measurement of the activity of small molecule inhibitors on Zika virus induced Caspase-3 activity in human astrocytoma cells (AID 1224859)
Summary of the method: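 Inhibition of Zika-induced caspase-3/7 activity: SNB-19 cells, 1 h compound pretreatment, ZIKV 2 FFU/cell for 6 h at 37 C, Caspase-Glo luminescence read-out.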
Potency means the concentration at half of the fitted maximal effect.

Row | SMILES | Potency [1] | Potency [2]
1 | NC(=O)C(=O)O | inactive | inactive
2 | NCCCCCCCCCCN | inactive | inactive
3 | CC(C)(C=O)Cc1cc(C(C)(C)C)c(O)c(C(C)(C)C)c1 | inactive | inactive
4 | NO | inactive | inactive
5 | COc1cc(SC)ccc1C(=O)N1CCC(Cc2ccccc2)CC1 | inactive | inactive
6 | O=C(/C=C/c1ccc(O)cc1)c1ccc(O)cc1O | 2820 nM (active) | 1260 nM (active)
7 | C=C[C@H]1CN2CC[C@@H]1C[C@@H]2[C@@H](O)c1ccnc2ccc(OC)cc12 | inactive | inactive
8 | COc1cccc(C(=O)NCCN2CCN(c3ccc(Cl)cc3)CC2)c1 | inactive | inactive
9 | NCCCS(=O)(=O)O | inactive | inactive
10 | O=C(O)c1cc(=O)c2ccccc2[nH]1 | inactive | inactive
11 | NS(=O)(=O)C#Cc1ccccc1 | inactive | inactive
12 | Fc1cccc(/C=N/N=C/c2cccc(F)c2)c1 | inactive | inactive
13 | Clc1ccc(N2CCN(Cc3cc4ccccn4n3)CC2)cc1 | inactive | inactive
14 | O=C(O)CNC(=O)C(CS)Cc1ccccc1 (stereo not given) | inactive | inactive
15 | C[C@@H](CN1CCC(Cc2ccccc2)CC1)[C@@H](O)c1ccc(O)cc1 | inactive | inactive
16 | CCCCCCCCc1ccc(-c2ccc(C(=O)O)cc2)cc1 | inactive | inactive
17 | O=S(=O)(c1cccc2c(I)cccc12)N1CCCNCC1 | inactive | inactive
18 | CCOC(=O)C1=C(C)NC(C)=C(C(=O)OCC)C1c1c(F)c(F)c(F)c(F)c1F | inactive | inactive

Row | SMILES | Potency [1] | Potency [2]
19 | Cc1cc(NC2CCCCC2)nc(-n2nc(C)cc2C)n1 | inactive | inactive
20 | O=C(c1ccc(Cl)cc1)N1CCN(c2ccc([N+](=O)[O-])c3ncccc23)CC1 | inactive | inactive
21 | O=C(O)CCCC[C@@H]1CCSS1 | inactive | inactive
22 | CN1CCc2cc(NC(=O)Nc3cccnc3)ccc21 | inactive | inactive
23 | CC(=O)N[C@H](C(=O)O)C(C)(C)SN=O | inactive | inactive
24 | COc1ccc2c(c1)CCC1C2CC[C@@]2(C)C1CC[C@@H]2NCCCCCCN1C(=O)CCC1=O (stereo not given in full) | inactive | inactive
25 | CCCCCCCC/C=C\CCCCCCCC(=O)NCCO | inactive | inactive
26 | CCCCCCCCCCCCCCCC(=O)OC(CC(=O)O)C[N+](C)(C)C (stereo not given) | inactive | inactive
27 | Cc1cc(NC(=O)Nc2ccc3c(ccn3C)c2)sn1 | inactive | inactive
28 | Brc1c(Br)c(Br)c2n[nH]nc2c1Br | inactive | inactive
29 | O=C(c1cc(O)c(O)c([N+](=O)[O-])c1)c1ccccc1F | inactive | inactive
30 | Cc1cc2c(cc1Cl)N(C(=O)Nc1ccc(Oc3cccnc3C)nc1)CC2 | inactive | inactive
31 | OCC1O[C@H](O)C(Cl)C(O)C1O (stereo not given in full) | inactive | inactive
32 | COC(=O)c1c(C)[nH]c(C)c1C(=O)c1ccccc1Cc1ccccc1 | inactive | inactive
33 | c1cnc2c(c1)ccc1cccnc12 | inactive | inactive
34 | O=C(CCCCCN1CCN(c2ccccc2-c2ccccc2)CC1)NC1CCCc2ccccc21 (stereo not given) | inactive | inactive
35 | CCCCCCCCCCCCCCCCCC(=O)OC(CC(=O)O)C[N+](C)(C)C (stereo not given) | inactive | inactive
